# Only some compounds are listed: those with a hit (about 3.6% of all), similar ones and a draw of the others.
# Pf apPOL inh: Pf-apPOL inhibitors, biochemical, fluorescence; Plasmodium falciparum apicoplast DNA polymerase (apPOL); Recombinant Pf-apPOL, molecular beacon fluorescence, 1.5 h; inhibition, % at 10 µM; 0.25% of 210,000 active; AID 1794808, 2022
# mHTT-CaM PPI inh: mutant huntingtin-calmodulin interaction inhibitors – biochemical, AlphaScreen, primary screen. AlphaScreen His-mHTT/GST-CaM binding, luminescence. AID 1671202, 2021. inhibition, % at 15 µM. P42858. 3.6% of 190,000 active;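 note: 0% = both proteins with DMSO and 100% = one protein alone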
# Active calls of the source: *; · = no result given; ! = not confirmed by another sample. Cut-off read from the data, not from the text of the source: active = inhibition above about 50%; inactive = the rest.
SMILES,Pf apPOL inh,mHTT-CaM PPI inh
O=C(NCCCN1CCOCC1)c1cc2n(n1)CCCN(Cc1ccc(Cl)cc1)C2=O,0,1
O=C(c1ccc(C(F)(F)F)cc1)N1CCC(n2c(-c3ccoc3)nc3cccnc32)C1 (stereo not drawn),3,86*
Cc1ccccc1NC(NC(=O)c1cc([N+](=O)[O-])cc([N+](=O)[O-])c1)C(Cl)(Cl)Cl (stereo not drawn),-2,53*
CCN(CC)CCC(c1cc(OC)c(OC)c(OC)c1)c1c(OC)cc(OC)c2ccc(=O)oc12 (stereo not drawn),-8,4
COc1cccc(C2=NN(C(=O)CN3CCOCC3)C(c3ccccc3C)C2)c1 (stereo not drawn),-2,38
CCNC(=O)NCc1cccnc1OCC,0,-5
Fc1ccc(C2Nc3c(F)cccc3C3C=CCC32)cc1 (stereo not drawn),-6,57*
COc1ccc(OC)c(NC(=O)c2c(NC(=O)CNCc3ccco3)sc3c2CCC3)c1,-1,3
CCOc1cc(/C=C2\C(=O)ON=C2C)cc(Br)c1OCc1ccc(C)cc1,-5,89*
Cc1ccc(OCCN2CCCC2)c(Br)c1,-2,-1
CC(=O)NCc1csc(C2CCCN(S(=O)(=O)c3cccc4nsnc34)C2)n1 (stereo not drawn),-2,1
COc1ccc(-c2cc(C(=O)O)c3cc(C)cc(C)c3n2)cc1OC,2,-1
NC(=O)C(=O)Nc1nc(C23CC4CC(CC(C4)C2)C3)cs1,1,20
Cc1cc(CNC(=O)Nc2csc3ccccc23)no1,-4,·
COc1ccc(/C=C2\CC/C(=C\c3ccc(OC)c(OC)c3)C2=O)cc1OC,0,10
Cn1cc(CN2CCC(C(=O)NCCCN3CCCC3)CC2)c2cc(Cl)ccc21,-1,55*
COc1cc(Br)cc(/C=C/c2ccc3cccc(O)c3n2)c1O,-8,36
CCCCCCN1C[C@@H](n2cc(-c3ccc(F)cc3)nn2)[C@H](O)C[C@@H]1c1ccc(OC)cc1,-7,4
COc1ccc2[nH]cc(CCN3CC(C(=O)Nc4nc5ccc(C)cc5s4)CC3=O)c2c1 (stereo not drawn),-2,56*
CCOC(=O)N1CCC2(CC1)N=C(c1ccccc1)CC(c1cc(Cl)ccc1O)N2 (stereo not drawn),-3,35
O=C(CC1(O)C(=O)N(CCc2ccccc2)c2ccccc21)c1cccs1 (stereo not drawn),-10,8
Cc1ccc(C(C(=O)Nc2ccc3c(c2)OCO3)N(C)C(=O)Cc2c[nH]c3ccccc23)cc1 (stereo not drawn),-4,93*
O=C1NN(c2ccccc2)C(=O)/C1=C/c1ccc(-c2ccccc2F)o1,-8,10
COc1ccc(CCS(=O)(=O)Nc2ccc3c(c2)C(=O)NCC3)cc1,-10,-7
O=C1CC(c2ccccc2Cl)CC2=C1C(c1coc3ccccc3c1=O)Nc1ccccc1N2 (stereo not drawn),10,26
SMILES,Pf apPOL inh,mHTT-CaM PPI inh
CCN(c1cccc(C)c1)C(C(=O)Nc1ccc(OC)cc1)c1cc2c(cc1[N+](=O)[O-])OCO2 (stereo not drawn),-6,24
CCOC(=O)CC(=O)CSc1ccc2nnc(-c3ccccn3)n2n1,2,83*
O=C(NC1CC1)c1csc(COc2ccc(Cl)cc2)n1,-10,-3
O=C(NC1CCCC1)N1CCC2(CC1)Nc1cc(F)ccc1-n1cccc12,-5,29
Cc1onc(-c2ccccc2)c1C1=N/C(=C\C=C\c2ccccc2)C(=O)O1,-2,68*
CC1(C)Nc2ccccc2-c2c1ssc2=S,·,40
Cc1sc2cc(C(=O)N3CCOCC3)[nH]c2c1CN1CCCC1,-3,24
CCn1c(N2CCC(C(=O)N3CCN(c4ccccc4F)CC3)CC2)cc(=O)n(C)c1=O,0,62*
COc1ccc(OC)c(CCNC(=O)CCC(=O)N2CC3CCCN3c3ccccc32)c1 (stereo not drawn),-2,53*
O=C(Nc1ccc(F)cc1F)N1CCC2(CC1)Nc1ccccc1-n1cccc12,7,54*
Clc1ccc(C2C=C(c3ccc(Cl)s3)Nc3nnnn32)cc1 (stereo not drawn),-16,-5
C[C@@H](c1ccccc1)N1C[C@H](COCc2ccccc2)Oc2cc(N3CC[C@H](O)C3)ccc2S1(=O)=O,-8,48
CC(C)n1nccc1-c1nnc(NC(=O)C(C)(C)Oc2ccc(Cl)cc2)o1,-227,66*
Cc1sc(N=Cc2cc([N+](=O)[O-])ccc2O)c(C#N)c1C,0,6
CC(/C=C1\SC(=O)N(c2ccc(O)cc2)C1=O)=C\c1ccccc1,-4,60*
O=[N+]([O-])c1cccc(-c2csc(N=Nc3c(O)[nH]c4ccc(Br)cc34)n2)c1,1,·
CCN1CCC2(CC1)N=C(c1ccccc1O)CC(c1ccc(Cl)cc1)N2 (stereo not drawn),-2,60*
CCNC(=O)N1CCCC(c2cccc(C(=O)NCCCN3CCCC3=O)c2)C1 (stereo not drawn),-3,-7
CC(C)CNC(=O)CN(c1cc(C(F)(F)F)ccc1Cl)S(=O)(=O)c1ccccc1,-6,0
O=[N+]([O-])c1ccc(O)c(C2Oc3ccccc3C3CC(c4cccs4)=NN32)c1 (stereo not drawn),3,62*
COc1ccc(-n2ncc3c(NCC(OC)OC)ncnc32)cc1,1,12
COc1ccc(C(=O)Oc2ccc3c(=O)c(-c4ccc(OC)c(OC)c4)c(C)oc3c2)cc1OC,2,-2
CC(C)(C)N=C1Nc2ccccc2NC12CCCN(C(=O)c1ccncc1)C2 (stereo not drawn),16,18
COc1ccccc1Nc1nc(-c2cc(C)ccc2C)cs1,2,24
Cc1ccc(S(=O)(=O)N2CCC(CN3CCCC(C)C3)CC2)cc1F (stereo not drawn),-3,-3
SMILES,Pf apPOL inh,mHTT-CaM PPI inh
NC(=O)c1oc2ccccc2c1NC(=O)C1CCCN1S(=O)(=O)c1ccc(F)cc1 (stereo not drawn),-6,67*
Cc1cccc(NC(=O)N2CC3CCCN3c3ccccc32)c1C (stereo not drawn),-3,30
CN1C/C(=C/c2ccco2)C(=O)/C(=C/c2ccco2)C1,·,30
O=C(O)c1ccc([N+](=O)[O-])c2c1NC(c1ccccc1)C1CC=CC21 (stereo not drawn),-7,80*!
CCS(=O)(=O)c1ccc(-c2nnc(NC(=O)c3c[nH]c4ccccc34)o2)cc1,-85,13
Fc1ccccc1Nc1ncc2c(n1)CCN(Cc1ccc3c(c1)OCCO3)C2,-4,19
Cc1ccc(N2CCN(C(=O)c3ccc(N4CCNC(c5ccccc5)C4)nc3)CC2)cc1 (stereo not drawn),2,73*
Cc1ccc(N2CCCS2(=O)=O)cc1NC(=O)c1cccc(Br)c1,-1,-3
CC(NC(=O)c1ccc(-c2ccnc(N3CCCC3)n2)cc1)c1cccnc1 (stereo not drawn),3,19
CCc1cc(C(=O)N2CCN(c3cc(C)ccc3C)CC2)nc2ccnn12,1,54*
Nc1c(C(=O)c2ccc(Cl)cc2)sc2[nH]c(=O)c(C(=O)O)cc12,-1,59*
COCC1CCN(C(=O)C2CCN(c3cnn(Cc4ccccc4)c(=O)c3)CC2)CC1,-4,-4
COc1ccc(C(=O)NC(c2ccccc2)c2ccccc2)cc1OC,-6,-3
